# Laboratory results from PubChem BioAssay (NCI).
# Compounds without any hit were thinned out: in the full panel of roughly 79,000, 15% have a hit. A number with no mark means an inactive call. Calls of active or inactive are those of the source. No stated cut-off is given here; in the data, active means growth inhibition above about 70%; inactive means the rest.
# Tests used:
# [1] = NCI Yeast Anticancer Drug Screen. Data for the mlh1 strain (AID 171);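 further: 0% = growth of vehicle-treated control cultures of the same strain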; settings: S. cerevisiae mlh1 strain growth inhibition, hits give high values
# Outline: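 Yeast carrying a defined genetic alteration in DNA damage repair or cell cycle control were exposed to test compounds. Growth inhibition was measured relative to vehicle-treated controls.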
# [2] = NCI Yeast Anticancer Drug Screen. Data for the sgs1 strain (AID 173);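 further: 0% = growth of vehicle-only control cultures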; settings: S. cerevisiae sgs1 mutant, hits give high values
# Outline: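 Yeast mutant strains carrying defined defects in DNA damage repair or cell cycle control were exposed to test compounds. Growth inhibition was scored against vehicle-treated controls.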
# [3] = NCI Yeast Anticancer Drug Screen. Data for the mlh1 rad18 strain (AID 175); settings: S. cerevisiae mlh1 rad18 strain growth inhibition, hits give high values
# Outline: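 Growth inhibition of the yeast strain was measured after compound exposure and expressed relative to vehicle-treated controls. The strain carries defined defects in DNA damage repair.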
# [4] = NCI Yeast Anticancer Drug Screen. Data for the rad18 strain (AID 177); settings: S. cerevisiae rad18 mutant growth inhibition, hits give high values
# Outline: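 Yeast carrying a defined DNA damage repair alteration were exposed to compounds. Growth inhibition was expressed relative to vehicle-treated controls.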
# [5] = NCI Yeast Anticancer Drug Screen. Data for the rad52 strain (AID 147);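 further: 0% = growth of vehicle-treated control cultures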; settings: S. cerevisiae rad52 mutant growth inhibition, hits give high values
# Outline: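 Yeast strain carrying a DNA damage repair alteration was exposed to test compounds. Growth inhibition was measured relative to vehicle-treated controls.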
# [6] = NCI Yeast Anticancer Drug Screen. Data for the rad50EPP+ strain (AID 151);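 further: 0% = growth of vehicle-treated control cultures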; settings: S. cerevisiae rad50 mutant strain, hits give high values
# Outline: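 Yeast strain carrying rad50 alteration (rad50EPP+) exposed to compounds; growth inhibition measured relative to vehicle-treated controls.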
# [7] = NCI Yeast Anticancer Drug Screen. Data for the mgt1 strain (AID 153); settings: S. cerevisiae mgt1 mutant growth inhibition, hits give high values
# Outline: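 Yeast mgt1 strain (DNA repair/cell-cycle alteration panel) exposed to compounds; growth inhibition measured relative to vehicle-treated controls.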
# [8] = NCI Yeast Anticancer Drug Screen. Data for the rad50 strain (AID 155);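 further: 0% = growth of vehicle-only cultures of the same strain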; settings: S. cerevisiae rad50 strain growth inhibition, hits give high values
# Outline: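 Yeast carrying a defined DNA repair defect were exposed to test compounds, and growth was compared with vehicle-treated controls to give percent inhibition.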
# [9] = NCI Yeast Anticancer Drug Screen. Data for the mec2-1 strain (AID 157); settings: S. cerevisiae mec2-1 strain, hits give high values
# Outline: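 mec2-1 yeast strain, carrying an alteration in DNA damage repair or cell cycle control, was exposed to compounds; growth inhibition was measured relative to vehicle-treated controls.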
# [10] = NCI Yeast Anticancer Drug Screen. Data for the rad14 strain (AID 159);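 further: 0% = growth of vehicle-treated control cultures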; settings: S. cerevisiae rad14 strain growth inhibition, hits give high values
# Outline: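 Yeast cells carrying a defined DNA-repair defect were exposed to compounds, and growth inhibition was calculated relative to vehicle-treated control cultures.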
# [11] = NCI Yeast Anticancer Drug Screen. Data for the sgs1 mgt1 strain (AID 161);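 further: 0% = growth of cultures given vehicle only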; settings: S. cerevisiae sgs1 mgt1 strain, hits give high values
# Outline: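 This yeast growth screen uses a strain with defined DNA-repair lesions; compound-treated growth is compared with vehicle-treated growth.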
# [12] = NCI Yeast Anticancer Drug Screen. Data for the CLN2oe strain (AID 163);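 further: 0% = growth of vehicle-only control cultures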; settings: S. cerevisiae CLN2oe strain, hits give high values
# Outline: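 Yeast cells carrying a defined cell-cycle control alteration were exposed to test compounds. Growth inhibition was scored against vehicle-treated control cultures.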
# [13] = NCI Yeast Anticancer Drug Screen. Data for the cln2 rad14 strain (AID 165);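 further: 0% = growth equal to vehicle treated cultures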; settings: S. cerevisiae cln2 rad14 strain, hits give high values
# Outline: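 Yeast carrying cln2 and rad14 alterations (cell cycle control and DNA damage repair) were exposed to compounds. Growth inhibition was measured against vehicle-treated controls.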
# [14] = NCI Yeast Anticancer Drug Screen. Data for the bub3 strain (AID 167); settings: S. cerevisiae bub3 mutant strain, hits give high values
# Outline: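 Compounds were applied to a genetically altered yeast strain carrying a cell-cycle control defect. Growth inhibition was scored against vehicle-treated controls.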
# [15] = NCI Yeast Anticancer Drug Screen. Data for the wt2 strain (AID 169);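 further: 0% = growth of vehicle-treated yeast cultures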; settings: S. cerevisiae wt2 strain growth inhibition, hits give high values
# Outline: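 Yeast cells were exposed to test compounds, and growth inhibition was measured relative to vehicle-treated controls.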
# [16] = NCI Yeast Anticancer Drug Screen. Data for the wt1 strain (AID 149);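 further: 0% = growth of vehicle-treated wt1 cultures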; settings: S. cerevisiae wt1 strain (SPY 50644) growth inhibition, hits give high values
# Outline: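 Yeast wt1 strain exposed to compounds; growth inhibition measured relative to vehicle-treated controls.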
# [17] = at 5.0 µM (retest, dose inferred, filed as 0.5)
# [18] = at 50.0 µM (retest, dose inferred, filed as 5.0)
smiles,measurement,setting,value
Cc1cccc(C(C)(C)C)c1NC(=O)C(C#N)C1=C(Cl)C(=O)c2ccccc2C1=O (centres undefined),growth inhibition,[1]; at 1.2 µM,17%
same,growth inhibition,[1]; at 3.7 µM,22%
same,growth inhibition,[1]; at 11.0 µM,56%
same,growth inhibition,[1]; at 33.0 µM,99% (active)
same,growth inhibition,[1]; at 100.0 µM,98% (active)
same,growth inhibition,[2]; at 1.2 µM,-2%
same,growth inhibition,[2]; at 3.7 µM,9%
same,growth inhibition,[2]; at 11.0 µM,45%
same,growth inhibition,[2]; at 33.0 µM,98% (active)
same,growth inhibition,[2]; at 100.0 µM,97% (active)
same,growth inhibition,[3]; [17],11%
same,growth inhibition,[3]; [18],97% (active)
same,growth inhibition,[3]; at 50.0 µM,89.5% (active)
same,growth inhibition,[4]; at 1.2 µM,-6%
same,growth inhibition,[4]; at 3.7 µM,34%
same,growth inhibition,[4]; at 11.0 µM,59%
same,growth inhibition,[4]; at 33.0 µM,98% (active)
same,growth inhibition,[4]; at 100.0 µM,97% (active)
COC(=O)CC1CCc2c(ccc3ccccc23)C1(C)C(=O)OC (centres undefined),growth inhibition,[5]; at 1.2 µM,-1%
same,growth inhibition,[5]; at 3.7 µM,2%
same,growth inhibition,[5]; at 11.0 µM,14%
same,growth inhibition,[5]; at 33.0 µM,5%
same,growth inhibition,[5]; at 100.0 µM,32%
same,growth inhibition,[6]; at 1.2 µM,5%
same,growth inhibition,[6]; at 3.7 µM,16%
same,growth inhibition,[6]; at 11.0 µM,16%
same,growth inhibition,[6]; at 33.0 µM,48%
same,growth inhibition,[6]; at 100.0 µM,45%
same,growth inhibition,[7]; at 1.2 µM,-3%
same,growth inhibition,[7]; at 3.7 µM,0%
same,growth inhibition,[7]; at 11.0 µM,-2%
same,growth inhibition,[7]; at 33.0 µM,17%
same,growth inhibition,[7]; at 100.0 µM,53%
same,growth inhibition,[8]; at 1.2 µM,1%
same,growth inhibition,[8]; at 3.7 µM,2%
same,growth inhibition,[8]; [17],-5%
same,growth inhibition,[8]; at 11.0 µM,10%
same,growth inhibition,[8]; at 33.0 µM,15%
same,growth inhibition,[8]; [18],21%
same,growth inhibition,[8]; at 50.0 µM,15.3%
same,growth inhibition,[8]; at 100.0 µM,37%
same,growth inhibition,[9]; at 1.2 µM,-3%
same,growth inhibition,[9]; at 3.7 µM,-2%
same,growth inhibition,[9]; [17],-5%
same,growth inhibition,[9]; at 11.0 µM,-2%
same,growth inhibition,[9]; at 33.0 µM,-7%
same,growth inhibition,[9]; [18],28%
same,growth inhibition,[9]; at 50.0 µM,-1.05%
same,growth inhibition,[9]; at 100.0 µM,6%
same,growth inhibition,[10]; at 1.2 µM,-2%
same,growth inhibition,[10]; at 3.7 µM,1%
same,growth inhibition,[10]; at 11.0 µM,2%
same,growth inhibition,[10]; at 33.0 µM,-5%
same,growth inhibition,[10]; at 100.0 µM,10%
same,growth inhibition,[11]; [17],-2%
same,growth inhibition,[11]; [18],80% (active)
same,growth inhibition,[11]; at 50.0 µM,66%
same,growth inhibition,[12]; at 1.2 µM,-4%
same,growth inhibition,[12]; at 3.7 µM,-5%
same,growth inhibition,[12]; at 11.0 µM,-11%
same,growth inhibition,[12]; at 33.0 µM,-21%
same,growth inhibition,[12]; at 100.0 µM,0%
same,growth inhibition,[13]; [17],-3%
same,growth inhibition,[13]; [18],11%
same,growth inhibition,[13]; at 50.0 µM,1.4%
same,growth inhibition,[14]; at 1.2 µM,3%
same,growth inhibition,[14]; at 3.7 µM,2%
same,growth inhibition,[14]; [17],2%
same,growth inhibition,[14]; at 11.0 µM,6%
same,growth inhibition,[14]; at 33.0 µM,46%
same,growth inhibition,[14]; [18],75% (active)
same,growth inhibition,[14]; at 50.0 µM,63.5%
same,growth inhibition,[14]; at 100.0 µM,71% (active)
same,growth inhibition,[15]; at 1.2 µM,1%
same,growth inhibition,[15]; at 3.7 µM,-8%
same,growth inhibition,[15]; at 11.0 µM,-1%
same,growth inhibition,[15]; at 33.0 µM,-5%
same,growth inhibition,[15]; at 100.0 µM,12%
same,growth inhibition,[1]; at 1.2 µM,-5%
same,growth inhibition,[1]; at 3.7 µM,-2%
same,growth inhibition,[1]; at 11.0 µM,0%
same,growth inhibition,[1]; at 33.0 µM,14%
same,growth inhibition,[1]; at 100.0 µM,57%
same,growth inhibition,[2]; at 1.2 µM,-24%
same,growth inhibition,[2]; at 3.7 µM,-30%
same,growth inhibition,[2]; at 11.0 µM,-18%
same,growth inhibition,[2]; at 33.0 µM,13%
same,growth inhibition,[2]; at 100.0 µM,79% (active)
same,growth inhibition,[3]; [17],-3%
same,growth inhibition,[3]; [18],54%
same,growth inhibition,[3]; at 50.0 µM,27.6%
same,growth inhibition,[4]; at 1.2 µM,-10%
same,growth inhibition,[4]; at 3.7 µM,-4%
same,growth inhibition,[4]; at 11.0 µM,-2%
same,growth inhibition,[4]; at 33.0 µM,-3%
same,growth inhibition,[4]; at 100.0 µM,20%
CC1=C(C(=O)NCc2ccccc2)C(c2ccccc2)C(C(=O)NCc2ccccc2)=C(C)N1,growth inhibition,[5]; at 1.2 µM,-3%
same,growth inhibition,[5]; at 3.7 µM,-4%
same,growth inhibition,[5]; at 11.0 µM,-4%
same,growth inhibition,[5]; at 33.0 µM,-20%
same,growth inhibition,[5]; at 100.0 µM,85% (active)
same,growth inhibition,[16]; at 1.2 µM,0%
same,growth inhibition,[16]; at 3.7 µM,-1%
same,growth inhibition,[16]; at 11.0 µM,-4%
same,growth inhibition,[16]; at 33.0 µM,4%
same,growth inhibition,[16]; at 100.0 µM,89% (active)
same,growth inhibition,[7]; at 1.2 µM,-2%
same,growth inhibition,[7]; at 3.7 µM,-2%
same,growth inhibition,[7]; at 11.0 µM,-3%
same,growth inhibition,[7]; at 33.0 µM,6%
same,growth inhibition,[7]; at 100.0 µM,97% (active)
same,growth inhibition,[8]; at 1.2 µM,-14%
same,growth inhibition,[8]; at 3.7 µM,21%
same,growth inhibition,[8]; [17],2%
same,growth inhibition,[8]; at 11.0 µM,22%
same,growth inhibition,[8]; at 33.0 µM,36%
same,growth inhibition,[8]; [18],75% (active)
same,growth inhibition,[8]; at 50.0 µM,75.5% (active)
same,growth inhibition,[8]; at 100.0 µM,91% (active)
same,growth inhibition,[9]; at 1.2 µM,-1%
same,growth inhibition,[9]; at 3.7 µM,-4%
same,growth inhibition,[9]; [17],11%
same,growth inhibition,[9]; at 11.0 µM,-3%
same,growth inhibition,[9]; at 33.0 µM,18%
same,growth inhibition,[9]; [18],81% (active)
same,growth inhibition,[9]; at 50.0 µM,93.3% (active)
same,growth inhibition,[9]; at 100.0 µM,94% (active)
same,growth inhibition,[10]; at 1.2 µM,1%
same,growth inhibition,[10]; at 3.7 µM,4%
same,growth inhibition,[10]; at 11.0 µM,6%
same,growth inhibition,[10]; at 33.0 µM,16%
same,growth inhibition,[10]; at 100.0 µM,92% (active)
same,growth inhibition,[11]; [17],-1%
same,growth inhibition,[11]; [18],82% (active)
same,growth inhibition,[11]; at 50.0 µM,70.7% (active)
same,growth inhibition,[12]; at 1.2 µM,-5%
same,growth inhibition,[12]; at 3.7 µM,1%
same,growth inhibition,[12]; at 11.0 µM,-2%
same,growth inhibition,[12]; at 33.0 µM,4%
same,growth inhibition,[12]; at 100.0 µM,63%
same,growth inhibition,[13]; [17],-7%
same,growth inhibition,[13]; [18],51%
same,growth inhibition,[13]; at 50.0 µM,11.4%
same,growth inhibition,[14]; at 1.2 µM,-1%
same,growth inhibition,[14]; at 3.7 µM,1%
same,growth inhibition,[14]; [17],6%
same,growth inhibition,[14]; at 11.0 µM,0%
same,growth inhibition,[14]; at 33.0 µM,45%
same,growth inhibition,[14]; [18],84% (active)
same,growth inhibition,[14]; at 50.0 µM,87.8% (active)
same,growth inhibition,[14]; at 100.0 µM,94% (active)
same,growth inhibition,[15]; at 1.2 µM,-1%
same,growth inhibition,[15]; at 3.7 µM,7%
same,growth inhibition,[15]; at 11.0 µM,-3%
same,growth inhibition,[15]; at 33.0 µM,10%
same,growth inhibition,[15]; at 100.0 µM,91% (active)
same,growth inhibition,[1]; at 1.2 µM,-4%
same,growth inhibition,[1]; at 3.7 µM,-3%
same,growth inhibition,[1]; at 11.0 µM,-3%
same,growth inhibition,[1]; at 33.0 µM,8%
same,growth inhibition,[1]; at 100.0 µM,96% (active)
same,growth inhibition,[2]; at 1.2 µM,-1%
same,growth inhibition,[2]; at 3.7 µM,-2%
same,growth inhibition,[2]; at 11.0 µM,5%
same,growth inhibition,[2]; at 33.0 µM,40%
same,growth inhibition,[2]; at 100.0 µM,93% (active)
same,growth inhibition,[3]; [17],4%
same,growth inhibition,[3]; [18],82% (active)
same,growth inhibition,[3]; at 50.0 µM,93.1% (active)
same,growth inhibition,[4]; at 1.2 µM,2%
same,growth inhibition,[4]; at 3.7 µM,3%
same,growth inhibition,[4]; at 11.0 µM,7%
same,growth inhibition,[4]; at 33.0 µM,60%
same,growth inhibition,[4]; at 100.0 µM,96% (active)
